According to PubChem BioAssay (NCATS):
Records with an inconclusive call do not appear. The source holds several records for some structures; these can differ, active in one and inactive in another. Calls of active or inactive are those of the source. Unless noted, calls come from the whole dose curve; as a rule, active = well fitted curve in the direction sought with a large enough effect; inconclusive = small, poorly fitted or top-dose-only effect, or another doubt; inactive = no such curve, though single readings can be large; an effect the other way counts as inactive or inconclusive.

Key:
[1] = High Content Imaging Cell-Based qHTS for Inhibitors of the mTORC1 Signaling Pathway in MEF (Tsc2-/-, p53-/-) Cells (AID 2666); conditions: at 38.3 µM (top of the series);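 note: percent of cells scored positive for phospho-rpS6 Ser235/236 immunostaining by imaging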
Method in brief: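 Tsc2-/-, p53-/- MEFs (empty-vector stable) grown in DMEM + 10% FBS were exposed to compounds for 24 hrs at 37 degree Celsius, fixed, and stained with Alexa-488 anti-phospho-rpS6 Ser235/236 plus Hoechst. Imaging gave the percentage of positive cells per well.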

[2] = Validation screen for small molecules that induce DNA re-replication in MCF 10A normal breast cells (AID 463097); note: nearly all actives have a fitted effect of over 60% in size; note: potency is the fitted concentration of half-maximal effect
Method in brief: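 Read-out is Hoechst total nuclear intensity by fluorescence scanning imager, flagging increased high-DNA-content nuclei. Compounds were incubated with MCF 10A cells for 48 hr (37 C, 5% CO2) before 40 min staining.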

[3] = biological target: Ubiquitin carboxyl-terminal hydrolase 2 (Homo sapiens) (UniProt O75604); test: qHTS Validation Assay for Inhibitors of Ubiquitin-specific Protease USP2a Using CHOP2 as the Reporter (AID 463106)
Method in brief: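 Readout was coupled fluorescence (Ex 485/Em 531 nm), read 60 min after adding 25 nM final Ub-CHOP2 and 25 nM reporter substrate. Beforehand, 10 nM final USP2 core had 30 min at RT with compound in pH 8.0 buffer. Curves were fitted after normalization to NEM and flagged for artifacts using time-zero reads.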

[4] = biological target: DNA polymerase III PolC-type (Bacillus subtilis (strain 168)) (UniProt P13267); test: qHTS Validation Assay for the Inhibitors of DNA Replication in Gram-Positive Bacteria (AID 485295);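 note: reconstituted holoenzyme with PolC plus beta clamp SSB and primase; PicoGreen fluorescence of double-stranded DNA made on primed circular M13 template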
Chain of DNA polymerase III PolC-type (Bacillus subtilis (strain 168)) (P13267 whole entry, looked up): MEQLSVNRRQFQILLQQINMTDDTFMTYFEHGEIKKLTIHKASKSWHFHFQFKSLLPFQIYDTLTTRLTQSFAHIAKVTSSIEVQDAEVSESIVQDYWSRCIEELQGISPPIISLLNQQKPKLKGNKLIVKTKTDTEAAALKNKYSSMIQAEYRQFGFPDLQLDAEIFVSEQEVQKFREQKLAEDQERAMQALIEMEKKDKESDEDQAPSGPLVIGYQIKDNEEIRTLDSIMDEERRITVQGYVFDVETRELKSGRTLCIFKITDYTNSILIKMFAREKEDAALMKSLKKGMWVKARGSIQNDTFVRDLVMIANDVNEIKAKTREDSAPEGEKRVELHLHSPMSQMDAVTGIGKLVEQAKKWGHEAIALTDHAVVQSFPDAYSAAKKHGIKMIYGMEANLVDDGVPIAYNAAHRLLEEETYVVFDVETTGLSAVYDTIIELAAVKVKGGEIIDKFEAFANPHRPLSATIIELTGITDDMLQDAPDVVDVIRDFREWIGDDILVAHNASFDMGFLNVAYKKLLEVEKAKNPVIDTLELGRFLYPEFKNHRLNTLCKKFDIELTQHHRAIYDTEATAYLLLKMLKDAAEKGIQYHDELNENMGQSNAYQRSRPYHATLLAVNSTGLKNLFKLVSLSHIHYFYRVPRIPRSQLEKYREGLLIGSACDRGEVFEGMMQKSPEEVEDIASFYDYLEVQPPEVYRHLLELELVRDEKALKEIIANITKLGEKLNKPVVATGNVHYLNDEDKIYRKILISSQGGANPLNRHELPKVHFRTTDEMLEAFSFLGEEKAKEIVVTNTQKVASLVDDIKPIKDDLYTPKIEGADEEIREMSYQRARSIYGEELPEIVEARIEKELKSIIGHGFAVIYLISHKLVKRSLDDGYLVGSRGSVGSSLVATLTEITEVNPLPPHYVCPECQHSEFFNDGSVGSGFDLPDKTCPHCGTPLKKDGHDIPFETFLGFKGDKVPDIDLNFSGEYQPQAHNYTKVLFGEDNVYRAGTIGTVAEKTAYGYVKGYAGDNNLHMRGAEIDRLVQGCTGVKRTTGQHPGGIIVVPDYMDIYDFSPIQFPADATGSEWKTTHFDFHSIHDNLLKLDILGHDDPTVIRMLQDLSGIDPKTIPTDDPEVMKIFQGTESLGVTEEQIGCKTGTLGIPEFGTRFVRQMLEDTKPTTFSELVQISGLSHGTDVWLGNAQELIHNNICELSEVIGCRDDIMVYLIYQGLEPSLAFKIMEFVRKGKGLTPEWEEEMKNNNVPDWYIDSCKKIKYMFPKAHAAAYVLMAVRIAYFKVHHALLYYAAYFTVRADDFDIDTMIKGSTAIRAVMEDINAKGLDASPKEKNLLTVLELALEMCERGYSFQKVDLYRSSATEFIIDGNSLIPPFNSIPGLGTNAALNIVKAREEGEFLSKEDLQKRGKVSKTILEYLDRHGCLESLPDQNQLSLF
Method in brief: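 Double-stranded DNA product detected by PicoGreen fluorescence after EDTA quench. Compound incubated with B. subtilis holoenzyme (PolC, beta subunit, SSB, primase) before substrate addition; primed replication of M13Gori with dNTPs and NTPs at room temperature; DMSO defines 0% inhibition.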

[5] = biological target: Tumor susceptibility gene 101 protein (Homo sapiens) (UniProt Q99816); test: qHTS Validation Assay for Iinhibitors of HIV-1 Budding by Blocking the Interaction of PTAP/TSG101 (AID 485342; calls by dose curve)
Chain of Tumor susceptibility gene 101 protein (Homo sapiens) (Q99816 whole entry, looked up, the tested form may be a part): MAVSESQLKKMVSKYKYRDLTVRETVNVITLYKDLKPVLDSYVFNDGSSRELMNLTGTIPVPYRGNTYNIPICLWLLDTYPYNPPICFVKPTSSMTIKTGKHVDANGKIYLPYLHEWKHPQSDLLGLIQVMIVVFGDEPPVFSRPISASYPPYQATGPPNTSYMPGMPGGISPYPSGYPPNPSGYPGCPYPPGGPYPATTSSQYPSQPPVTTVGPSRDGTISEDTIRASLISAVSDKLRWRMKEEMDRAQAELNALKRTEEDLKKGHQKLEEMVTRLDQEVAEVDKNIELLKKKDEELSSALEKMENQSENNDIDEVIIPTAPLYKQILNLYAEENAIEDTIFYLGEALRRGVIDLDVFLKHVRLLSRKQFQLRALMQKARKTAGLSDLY
Method in brief: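 Fluorescence polarization of 50 nM FITC-PTAP peptide bound to 10 uM Tsg101 binding domain was read after 20 min room-temperature incubation with compounds, in 10 mM HEPES pH 7.5, 0.15 M NaCl, 0.01% Tween 20.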

[6] = biological target: Beta-2 adrenergic receptor (Homo sapiens) (UniProt P07550); test: qHTS validation assay of beta-arrestin-biased ligands of beta2-adrenergic receptor (AID 485366)
Method in brief: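 Screening used a titration range of up to 46 microM in a beta-arrestin recruitment Tango luciferase assay. Cells in 1% FBS medium were treated 18 hr at 37 degrees C, and luminescence was normalized to %Activity.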

[7] = biological target: ATP-dependent 6-phosphofructokinase (Trypanosoma brucei brucei) (UniProt O15648); test: qHTS Validation Assay to Find Inhibitors of T. brucei phosphofructokinase (AID 485368); note: potency is the fitted concentration of half-maximal effect
Chain of ATP-dependent 6-phosphofructokinase (Trypanosoma brucei brucei) (O15648 whole entry, looked up): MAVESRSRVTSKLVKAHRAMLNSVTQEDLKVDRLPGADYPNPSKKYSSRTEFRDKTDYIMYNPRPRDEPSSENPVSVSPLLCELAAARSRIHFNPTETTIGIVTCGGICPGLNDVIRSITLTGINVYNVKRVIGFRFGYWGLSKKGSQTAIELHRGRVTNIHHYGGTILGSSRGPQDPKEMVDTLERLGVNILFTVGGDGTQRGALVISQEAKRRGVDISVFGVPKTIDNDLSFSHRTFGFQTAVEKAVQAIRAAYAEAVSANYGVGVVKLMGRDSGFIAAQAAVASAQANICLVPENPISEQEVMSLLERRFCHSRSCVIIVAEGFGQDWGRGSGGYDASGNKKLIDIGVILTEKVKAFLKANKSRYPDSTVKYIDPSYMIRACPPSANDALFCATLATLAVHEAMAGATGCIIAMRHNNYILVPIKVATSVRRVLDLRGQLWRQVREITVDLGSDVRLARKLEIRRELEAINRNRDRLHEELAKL
Method in brief: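 PFK-generated ADP was measured after 45 min at room temperature using ADP-Glo. The reaction contained 0.5 mM F6P and 0.1 mM ATP.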

[8] = Quantitative high throughput screen for delayed death inhibitors of the malarial parasite plastid, 48 hour incubation (AID 488752); note: nearly all actives have a fitted effect of over 65% in size; note: potency is the fitted concentration of half-maximal effect
Method in brief: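 First, compound was pinned into RPMI 1640 medium containing 0.5% Albumax. Next, reporter-parasite-infected erythrocytes were added to 2% hematocrit and 0.1% parasitemia. After 48 h at 37 C under 5% CO2, luciferase detection reagent was added and luminescence read.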

[9] = biological target: Thioredoxin reductase 1, cytoplasmic (Rattus norvegicus) (UniProt O89049); test: qHTS Assay for Substrates of Mammalian Selenoprotein Thioredoxin Reductase 1 (TrxR1) (AID 488772);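 note: a drop in NADPH fluorescence below the no-compound background marks a TrxR1 substrate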
Chain of Thioredoxin reductase 1, cytoplasmic (Rattus norvegicus) (O89049 whole entry, looked up): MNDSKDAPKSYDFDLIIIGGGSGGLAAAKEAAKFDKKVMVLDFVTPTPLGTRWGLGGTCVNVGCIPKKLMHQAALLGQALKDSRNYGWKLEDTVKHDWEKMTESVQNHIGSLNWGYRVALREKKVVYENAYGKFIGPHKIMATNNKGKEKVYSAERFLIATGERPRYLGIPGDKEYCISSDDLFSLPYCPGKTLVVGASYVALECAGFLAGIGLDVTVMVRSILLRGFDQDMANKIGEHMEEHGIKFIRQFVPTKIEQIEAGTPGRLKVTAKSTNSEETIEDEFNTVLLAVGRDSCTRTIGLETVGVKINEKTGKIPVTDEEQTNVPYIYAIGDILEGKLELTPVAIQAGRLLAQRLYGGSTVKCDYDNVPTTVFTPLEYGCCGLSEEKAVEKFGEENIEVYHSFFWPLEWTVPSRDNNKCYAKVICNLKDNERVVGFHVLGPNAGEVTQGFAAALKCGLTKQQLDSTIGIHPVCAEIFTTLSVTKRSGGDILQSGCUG
Method in brief: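 In this dual-purpose format, potential substrates are identified from the first fluorescence read after selenite addition, not from the 8-minute delta. Rat enzyme is preincubated with NADPH and then with compound at ~22 deg C.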

[10] = biological target: Flap endonuclease 1 (Homo sapiens) (UniProt P39748); test: qHTS Validation Assay for the Inhibitors of Human Flap endonuclease 1 (FEN1) (AID 488816)
Method in brief: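 qHTS format: compounds and 10 nM FEN1 incubated 15 min at room temperature before adding 50 nM substrate. Cleavage followed by reads at 0 and 15 min; normalized data fitted to a four-parameter Hill curve.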

[11] = biological target: M-phase phosphoprotein 8 (Homo sapiens) (UniProt Q99549); test: qHTS Validation Assay for Inhibitors for MPP8 Chromodomain Interactions with Methylated Histone Tails (AID 488949); note: nearly all actives have a fitted effect of over 55% in size; note: potency is the fitted concentration of half-maximal effect
Chain of M-phase phosphoprotein 8 (Homo sapiens) (Q99549 whole entry, looked up): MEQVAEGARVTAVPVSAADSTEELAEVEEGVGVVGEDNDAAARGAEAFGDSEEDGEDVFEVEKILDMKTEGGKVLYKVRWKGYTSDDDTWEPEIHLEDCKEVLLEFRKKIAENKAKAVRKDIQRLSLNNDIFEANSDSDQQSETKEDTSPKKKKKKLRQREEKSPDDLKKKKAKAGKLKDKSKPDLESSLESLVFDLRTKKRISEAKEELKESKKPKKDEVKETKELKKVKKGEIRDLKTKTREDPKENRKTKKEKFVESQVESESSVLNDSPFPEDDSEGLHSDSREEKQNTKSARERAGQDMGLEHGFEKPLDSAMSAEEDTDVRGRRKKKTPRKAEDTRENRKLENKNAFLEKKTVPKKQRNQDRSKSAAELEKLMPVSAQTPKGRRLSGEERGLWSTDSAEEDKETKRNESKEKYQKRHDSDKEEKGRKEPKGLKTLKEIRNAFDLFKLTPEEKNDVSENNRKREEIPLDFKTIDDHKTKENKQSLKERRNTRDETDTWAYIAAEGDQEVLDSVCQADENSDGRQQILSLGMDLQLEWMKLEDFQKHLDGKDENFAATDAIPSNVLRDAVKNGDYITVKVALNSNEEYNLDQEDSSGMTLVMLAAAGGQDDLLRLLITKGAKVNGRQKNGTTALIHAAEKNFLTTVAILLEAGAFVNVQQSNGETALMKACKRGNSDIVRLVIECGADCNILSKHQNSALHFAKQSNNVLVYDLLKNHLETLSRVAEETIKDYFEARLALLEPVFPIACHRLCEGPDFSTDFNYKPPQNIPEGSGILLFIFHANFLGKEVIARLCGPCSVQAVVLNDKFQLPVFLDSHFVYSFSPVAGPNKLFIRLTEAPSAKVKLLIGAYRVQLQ
Method in brief: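 AlphaScreen proximity signal from streptavidin donor and Ni-chelate acceptor beads (10 ug/mL each) reported binding of MPP8 to trimethyl-K9 H3(1-18) peptide, both at 50 nM. The complex formed 30 min before a 30 min compound exposure at room temperature, in PBS pH 7.4.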

[12] = biological target: Chromobox protein homolog 1 (Homo sapiens) (UniProt P83916); test: qHTS Validation Assay for Inhibitors of HP1-beta Chromodomain Interactions with Methylated Histone Tails (AID 488953); note: nearly all actives have a fitted effect of over 50% in size; note: potency is the fitted concentration of half-maximal effect
Method in brief: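 Disruption of preformed HP1-beta:H3K9me3 peptide complexes (both 50 nM, PBS pH 7.4 with 0.01% Tween-20) is measured by AlphaScreen after 30 min compound exposure at room temperature, using streptavidin donor and nickel chelate acceptor beads at 10 ug/mL final.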

[13] = biological target: Methanococcus maripaludis chaperonin (MmCpn) (UniProt Q6LX38); test: High-Throughput Screening for Modulators of Cytosolic Chaperonin Activity: MmCpn Primary Screen (AID 488978);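 note: 50 nM MmCpn enzyme hydrolysing 30 µM ATP at 37 °C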
Method in brief: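 ATPase activity of 50 nM MmCpn was assayed with 30 uM ATP, 10 minutes at 37C, after a 5 min compound preincubation at room temperature. ADP production was read as HTRF emission at 590 and 665 nm.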

[14] = biological target: Transient receptor potential cation channel subfamily V member 1 (Homo sapiens) (UniProt Q8NER1); test: HTS Assay for Compounds that Act as Enhancers of the Vanilloid Receptor 1 (AID 488979)
Method in brief: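 Calcium influx kinetics via Fluo-8 (480/520 nm) in TRPV1-expressing cells, 2000/well cultured overnight at 35.5C. Compound-alone read 3 min (agonist phase), followed by EC20 capsaicin challenge for 2 min (enhancer phase).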

[15] = biological target: Thyrotropin receptor (Homo sapiens) (UniProt P16473); test: qHTS Assay for Antagonists of the Thyroid Stimulating Hormone Receptor (AID 488980)
Chain of Thyrotropin receptor (Homo sapiens) (P16473 whole entry, looked up): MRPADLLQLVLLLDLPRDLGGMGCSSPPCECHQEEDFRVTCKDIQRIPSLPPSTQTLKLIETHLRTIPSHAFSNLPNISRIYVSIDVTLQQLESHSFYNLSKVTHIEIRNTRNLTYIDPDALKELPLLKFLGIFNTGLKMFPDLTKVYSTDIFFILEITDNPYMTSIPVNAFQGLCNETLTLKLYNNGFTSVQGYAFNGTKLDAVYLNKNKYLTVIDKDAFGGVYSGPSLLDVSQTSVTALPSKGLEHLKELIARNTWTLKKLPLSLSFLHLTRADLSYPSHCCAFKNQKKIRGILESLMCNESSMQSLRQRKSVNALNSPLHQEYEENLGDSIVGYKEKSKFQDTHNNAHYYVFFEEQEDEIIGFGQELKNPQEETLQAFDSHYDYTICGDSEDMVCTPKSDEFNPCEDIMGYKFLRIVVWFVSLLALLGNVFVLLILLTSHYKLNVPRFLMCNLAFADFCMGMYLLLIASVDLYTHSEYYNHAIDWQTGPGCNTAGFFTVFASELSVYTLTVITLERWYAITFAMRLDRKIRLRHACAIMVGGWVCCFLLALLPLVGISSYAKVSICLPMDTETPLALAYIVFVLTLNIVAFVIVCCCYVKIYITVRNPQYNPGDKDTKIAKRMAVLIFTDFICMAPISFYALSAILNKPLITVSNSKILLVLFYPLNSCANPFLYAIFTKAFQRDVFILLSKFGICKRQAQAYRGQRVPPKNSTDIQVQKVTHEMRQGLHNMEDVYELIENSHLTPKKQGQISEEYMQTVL
Method in brief: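 Inhibition of cAMP raised by EC80 TSH (4 nM final) was read by HTRF, with lysate cAMP competing against cAMP-d2 for cryptate antibody after 30 min at room temperature. The cells were transfected HEK293 held in phosphodiesterase inhibitor RO 20-1724 at 70 uM.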

[16] = biological target: D(1A) dopamine receptor (Homo sapiens) (UniProt P21728); test: HTS Assay for Allosteric Agonists of the Human D1 Dopamine Receptor: Primary Screen for Agonists (AID 488981)
Chain of D(1A) dopamine receptor (Homo sapiens) (P21728 whole entry, looked up): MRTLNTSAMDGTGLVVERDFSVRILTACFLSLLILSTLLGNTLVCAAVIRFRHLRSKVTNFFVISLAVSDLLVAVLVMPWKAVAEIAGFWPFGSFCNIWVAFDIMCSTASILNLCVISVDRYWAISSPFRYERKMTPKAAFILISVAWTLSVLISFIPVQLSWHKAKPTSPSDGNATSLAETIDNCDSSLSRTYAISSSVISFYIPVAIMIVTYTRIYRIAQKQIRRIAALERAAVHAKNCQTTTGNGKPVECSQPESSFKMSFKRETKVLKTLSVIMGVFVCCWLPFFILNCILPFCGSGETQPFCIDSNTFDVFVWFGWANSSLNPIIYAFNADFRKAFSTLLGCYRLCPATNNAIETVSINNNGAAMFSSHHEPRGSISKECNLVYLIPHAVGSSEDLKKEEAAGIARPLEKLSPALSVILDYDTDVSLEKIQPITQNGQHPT
Method in brief: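 Calcium flux in an inducible, force-coupled HEK293 Trex D1 line (overnight at 30 C): agonist mode is the 180 s kinetic read after compound; potentiator mode is the following 180 s read after dopamine at EC20.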

[17] = High Content Imaging Cell-Based qHTS for Inhibitors of the mTORC1 Signaling Pathway in MEF Cells (AID 2667);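 note: Tsc2-/- p53-/- MEFs stably re-expressing wild-type Tsc2 exposed 24 h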
Method in brief: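 Tsc2-/-, p53-/- MEFs stably re-expressing WT Tsc2, grown in DMEM + 10% FBS, were treated with compounds for 24 hrs at 37 degree Celsius, fixed, and stained with Alexa-488 phospho-rpS6 Ser235/236 antibody plus Hoechst; results given as % positive cells.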

[18] = Cytometry Cell-Based qHTS for Inhibitors of the mTORC1 Signaling Pathway in MEF cells (AID 2668);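 note: Tsc2-/- p53-/- mouse embryonic fibroblasts stably re-expressing wild-type Tsc2; percent cells positive for phospho-rpS6 Ser235/236 relative to propidium iodide stain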
Method in brief: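 Phospho-rpS6 (Ser235/236) immunofluorescence over PI signal, scored as % positive cells using thresholds from 7.5 nM rapamycin and DMSO wells, after 24 h compound exposure of WT-Tsc2-rescued Tsc2-/-, p53-/- MEFs. PI cell count recorded for viability.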

[19] = qHTS Validation Assay to Find Inhibitors of Chronic Active B-Cell Receptor Signaling (AID 485345; active = well fitted curve in the direction sought with a large enough effect in the main read-out, with a control signal flat, not every such curve was filed as active)
Method in brief: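 Read-out: ratio of filter-corrected green (IkappaBalpha fusion) to red (native) luciferase signal in doxycycline-induced TMD8 cells after 4 h at 37C. Titration spanned 46 uM–3 nM; Data were normalised to basal cells and 10 uM MG-132 wells.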

[20] = Quantitative high throughput screen for delayed death inhibitors of the malarial parasite plastid, 96 hour incubation (AID 488745); note: nearly all actives have a fitted effect of over 70% in size; note: potency is the fitted concentration of half-maximal effect
Method in brief: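 Readout is firefly luciferase luminescence from an integrated reporter in P. falciparum; lower signal marks inhibited growth. Cultures at 2% hematocrit and 0.1% parasitemia were treated with compound across two generations (96 h, 37 C, 5% CO2).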

Measured: Potency

O=[N+]([O-])c1ccc(-c2nc(-c3ccc(F)cc3)c(-c3ccncc3)[nH]2)cc1
active: [2] 12.6 µM | [8] 10.4 µM | [12] 31.6 µM
inactive: [1] | [3] | [4] | [5] | [6] | [7] | [9] | [10] | [13] | [14] | [15] | [16]
22.4 µM (active) and inactive: [11]

Cn1cnc2c(NCc3ccccc3)nc(NCCO)nc21
inactive: [1] | [17] | [18] | [2] | [3] | [4] | [5] | [19] | [6] | [7] | [9] | [10] | [11] | [12] | [13] | [14] | [15] | [16]

Nc1ncnc2n[nH]c(Nc3ccc(F)cc3)c12
inactive: [1] | [17] | [3] | [4] | [5] | [19] | [6] | [7] | [9] | [10] | [11] | [12] | [13] | [16]

COc1ccccc1N1CCN(CCN2C(=O)CC3(CCCC3)CC2=O)CC1
inactive: [1] | [17] | [18] | [2] | [3] | [4] | [5] | [19] | [6] | [7] | [8] | [9] | [10] | [11] | [12] | [13] | [14] | [15] | [16]

Cc1nn(-c2ccccc2)c(C)c1/C=N/N1CCN(Cc2ccccc2)CC1
inactive: [1] | [17] | [18] | [3] | [4] | [5] | [6] | [7] | [9] | [10] | [13] | [16]
active: [12] 39.8 µM

COc1cccc2c1[C@@H]1CN(CCCCn3c(=O)[nH]c4c(sc5ncc(-c6ccccc6)nc54)c3=O)C[C@@H]1CO2
inactive: [3] | [5] | [6] | [9] | [10] | [13] | [14] | [15] | [16]
active: [11] 20 µM | [12] 22.4 µM

Brc1ccc([C@H]2CN3CCSC3=N2)cc1
active: [2] 7.08 µM
inactive: [1] | [17] | [18] | [3] | [4] | [5] | [19] | [6] | [7] | [20] | [8] | [9] | [10] | [11] | [13] | [14] | [15] | [16]

CCN(CC)CCNC(=O)c1ccc(NS(C)(=O)=O)cc1
inactive: [1] | [17] | [18] | [3] | [4] | [5] | [19] | [6] | [7] | [9] | [10] | [11] | [12] | [13] | [16]

N[C@@H](Cn1ccc(=O)c(O)c1)C(=O)O
inactive: [1] | [17] | [18] | [3] | [4] | [5] | [19] | [6] | [9] | [10] | [11] | [12] | [13] | [16]

Clc1ccc2c(c1)N=C(N1CCNCC1)c1ccccc1N2
inactive: [1] | [3] | [4] | [5] | [6] | [7] | [9] | [10] | [11] | [12] | [13]

C[N+](C)(C)CCO
inactive: [1] | [17] | [18] | [2] | [3] | [4] | [5] | [19] | [6] | [20] | [8] | [9] | [10] | [11] | [12] | [13] | [14] | [15] | [16]

COC(=O)C1=CO[C@@H](O)[C@@H]2C(CO)=CC[C@H]12
inactive: [1] | [17] | [18] | [3] | [4] | [5] | [19] | [6] | [7] | [10] | [11] | [12] | [13] | [16]

CN(C)c1cc2c(Nc3ccc4c(cnn4Cc4ccccc4)c3)ncnc2cn1
active: [2] 3.16 µM | [20] 7.38 µM | [8] 4.65 µM
inactive: [1] | [17] | [3] | [4] | [5] | [6] | [9] | [11] | [13] | [14] | [15] | [16]

CC(C)N(CCC(=O)c1ccc2ccccc2c1)Cc1ccccc1
28.2 µM (active) and inactive: [11]
active: [2] 3.55 µM | [7] 13.5 µM | [12] 44.7 µM
inactive: [1] | [3] | [4] | [5] | [6] | [20] | [8] | [9] | [10] | [13] | [15] | [16]

O=C1NC(=O)/C(=C/c2ccc3c(c2)OC(F)(F)O3)S1
inactive: [1] | [17] | [18] | [3] | [4] | [5] | [6] | [7] | [9] | [10] | [11] | [13] | [16]

O=C1NC(c2cccc([N+](=O)[O-])c2)=CCN1c1ccccc1O
inactive: [1] | [17] | [18] | [2] | [3] | [4] | [5] | [19] | [6] | [8] | [9] | [10] | [11] | [12] | [13] | [14] | [15] | [16]

C[C@]12CCC(=O)C=C1CC[C@@H]1[C@@H]2[C@@H](O)C[C@@]2(C)[C@H]1CC[C@]2(O)C(=O)COC(=O)CCC(=O)O
inactive: [2] | [20] | [8] | [11] | [14] | [15]

NC(N)=NCCCCN=C(N)N
inactive: [1] | [17] | [18] | [2] | [3] | [4] | [5] | [19] | [6] | [7] | [20] | [8] | [9] | [10] | [11] | [12] | [13] | [14] | [15] | [16]
